The source of these data is PubChem BioAssay.

A short description of experiment [1]: rapamycin-like changes in RPL19A-GFP expression – cell-based, S. cerevisiae, multiplex flow cytometry, primary screen (AID 1862; in the data active means percent of DMSO control GFP below about 86%;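 further: lower values mimic rapamycin by blocking the RPL19A rise seen in DMSO cells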). Particulars: S. cerevisiae RPL19A-GFP strain, flow cytometry fluorescence, 3 h; at 10 µM; stronger effect = lower value. For orientation: A flow cytometer gives signals particle by particle.
Experiment [2] can be described thus: TOR pathway GLN3 branch reporter MEP2-GFP changes – S. cerevisiae, multiplex flow cytometry, primary screen (AID 1867;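 active means GFP response, as percent of the DMSO control, above the screen-wide mean plus 3 SD, about 139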;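 further: median GFP channel fluorescence of barcode-gated MEP2-GFP cells measured by flow cytometry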). As to conditions: S. cerevisiae MEP2-GFP strain, 3 h, at 10 µM, stronger effect = higher value, 100% means same as DMSO wells.
A short description of experiment [3]: TOR pathway RTG branch CIT2 reporter changes – S. cerevisiae, GFP fusion, multiplex flow cytometry, primary screen (AID 1870;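 active means percent response above a set limit, the screen-wide mean plus 3 SD, cut at about 130% in these data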;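 further: barcoded CIT2-GFP strain pooled with four other GFP strains with rapamycin as positive control; median GFP fluorescence per well over plate mean of DMSO wells so 100% = DMSO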). As to conditions: S. cerevisiae CIT2-GFP expression, 3 h, at 10 µM, stronger effect = higher value.
Experiment [4] is described as follows: TOR pathway LAP4-GFP level changes – S. cerevisiae, multiplex flow cytometry, primary screen (AID 1873;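 active means GFP signal, as percent of the solvent control, above the screen mean plus 3 SD, about 149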). Particulars: S. cerevisiae LAP4-GFP expression, 3 h, at 10 µM, stronger effect = higher value.
Experiment [5] is described as follows: yeast AGP1-GFP level changes, GLN3 branch – cell-based, multiplex flow cytometry, S. cerevisiae, primary screen (AID 1887;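 active means GFP signal above the screen-wide mean plus 3 SD, that is over about 124.5% of the solvent control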;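 further: AGP1-GFP fusion strain of S. cerevisiae within a five-strain barcoded multiplex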). As to conditions: 3 h, at 10 µM, stronger effect = higher value.
The nature of experiment [6]: reduced mouse 2C T cell binding to pMHC/ICAM-1 vesicles – MLPCN validation set, flow cytometry, LFA-1/ICAM-1 modulator project, pilot screen (AID 2523;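 active means response below a set limit, under 55% cells CD8-positive and vesicle-bound, and CD8 cells' 90th-percentile brightness under 279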;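 on vesicle binding response: mean PE anti-B7-1 fluorescence of CD8+ cells relative to row control; 100% = QL9-loaded vesicles with DMSO vehicle in the same plate row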). Particulars: 2C mouse CD8+ T cells, at 7 µM, stronger effect = lower value; double positive events: measured here: CD8+/vesicle+ event percentage.
The target in experiment [7] is Integrin beta-1 (Homo sapiens) + Integrin alpha-4 (Homo sapiens) (UniProt P13612+P05556). The experiment in a line: alpha4beta1 integrin LIBS antibody binding reduction – U937 cells, HUTS-21 mAb, flow cytometry, validation set, VLA-4 allosteric modulator project, pilot screen (AID 2674;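 active means inhibition above 50%, about 3 SD of the validation set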;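 further: antibody binding induced by the VLA-4 ligand LDV present at three times its Kd; 0% = LDV ligand with antibody and no compound and 100% = antibody without LDV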). As to conditions: HUTS-21 LIBS mAb binding, at 6.7 µM, stronger effect = higher value, binding induced by LDV ligand.
Integrin beta-1 (Homo sapiens) + Integrin alpha-4 (Homo sapiens), sequence (P05556 whole entry, looked up): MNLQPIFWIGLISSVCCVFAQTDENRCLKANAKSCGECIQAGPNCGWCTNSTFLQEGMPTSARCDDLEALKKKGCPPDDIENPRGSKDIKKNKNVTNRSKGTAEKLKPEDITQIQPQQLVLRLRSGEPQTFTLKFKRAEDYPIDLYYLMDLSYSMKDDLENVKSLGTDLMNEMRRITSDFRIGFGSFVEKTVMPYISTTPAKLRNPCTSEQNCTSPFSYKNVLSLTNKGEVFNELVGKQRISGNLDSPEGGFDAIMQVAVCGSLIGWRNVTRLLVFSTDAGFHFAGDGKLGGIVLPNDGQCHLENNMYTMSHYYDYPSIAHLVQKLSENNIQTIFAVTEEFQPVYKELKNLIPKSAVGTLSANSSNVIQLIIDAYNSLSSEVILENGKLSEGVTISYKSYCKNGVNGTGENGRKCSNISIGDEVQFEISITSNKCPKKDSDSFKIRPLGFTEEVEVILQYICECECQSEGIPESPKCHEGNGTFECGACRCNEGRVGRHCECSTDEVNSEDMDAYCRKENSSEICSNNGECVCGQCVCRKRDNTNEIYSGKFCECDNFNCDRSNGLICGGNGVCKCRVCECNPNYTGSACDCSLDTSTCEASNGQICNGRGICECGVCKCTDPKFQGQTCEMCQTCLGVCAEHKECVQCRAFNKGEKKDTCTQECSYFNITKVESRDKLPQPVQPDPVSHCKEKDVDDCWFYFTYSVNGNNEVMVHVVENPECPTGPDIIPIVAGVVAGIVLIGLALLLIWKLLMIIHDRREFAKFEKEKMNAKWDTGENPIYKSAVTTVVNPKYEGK
Integrin beta-1 (Homo sapiens) + Integrin alpha-4 (Homo sapiens), sequence (P13612 whole entry, looked up): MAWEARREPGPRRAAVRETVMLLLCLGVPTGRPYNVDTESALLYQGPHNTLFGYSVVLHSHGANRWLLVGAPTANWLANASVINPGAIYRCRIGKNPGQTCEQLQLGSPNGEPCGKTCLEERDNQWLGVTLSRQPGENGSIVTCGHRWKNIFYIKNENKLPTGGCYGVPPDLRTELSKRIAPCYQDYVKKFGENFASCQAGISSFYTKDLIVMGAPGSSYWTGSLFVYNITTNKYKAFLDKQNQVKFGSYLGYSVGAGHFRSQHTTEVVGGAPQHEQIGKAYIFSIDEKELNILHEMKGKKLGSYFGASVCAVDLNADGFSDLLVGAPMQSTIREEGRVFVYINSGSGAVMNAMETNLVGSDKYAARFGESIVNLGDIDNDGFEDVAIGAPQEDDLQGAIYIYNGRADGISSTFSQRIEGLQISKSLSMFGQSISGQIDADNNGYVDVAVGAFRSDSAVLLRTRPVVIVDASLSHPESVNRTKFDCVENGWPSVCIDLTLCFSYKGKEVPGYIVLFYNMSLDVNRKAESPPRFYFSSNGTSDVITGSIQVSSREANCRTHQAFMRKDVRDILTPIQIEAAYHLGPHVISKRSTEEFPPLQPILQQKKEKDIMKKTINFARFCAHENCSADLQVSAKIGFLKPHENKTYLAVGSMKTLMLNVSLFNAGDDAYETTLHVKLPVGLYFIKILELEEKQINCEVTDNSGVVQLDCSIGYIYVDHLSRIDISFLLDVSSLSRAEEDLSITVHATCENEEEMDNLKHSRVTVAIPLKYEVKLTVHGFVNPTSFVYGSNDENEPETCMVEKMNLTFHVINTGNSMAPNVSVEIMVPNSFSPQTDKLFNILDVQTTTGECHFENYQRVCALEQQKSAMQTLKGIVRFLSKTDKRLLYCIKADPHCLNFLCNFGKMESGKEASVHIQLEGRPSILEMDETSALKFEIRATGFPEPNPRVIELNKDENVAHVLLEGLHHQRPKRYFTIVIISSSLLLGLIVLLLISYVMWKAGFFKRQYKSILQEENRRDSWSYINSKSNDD

Experiment [8] in a line: calorie-restriction mimetic ROS inhibitors, yeast – validation compound set, pilot screen (AID 2706;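 active means superoxide response below 65% of plate, a cut near 3 SD across the whole screen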;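 further: yeast exposed to compound for one week at 30 degrees C before staining; 100% = mean of all compound wells on the same plate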). Particulars: S. cerevisiae aging, superoxide DHE fluorescence; at 10 µM; stronger effect = lower value.
Experiment [9] addresses Beta-adrenergic receptor kinase 1 (Homo sapiens) (UniProt P25098). The experiment in a line: GRK2 binders displacing RNA aptamer, biochemical, validation, human GRK2, bead flow cytometry (AID 488806). Particulars: bead-bound GRK2, FAM-aptamer displacement, at 10 µM, stronger effect = higher value.
The target of experiment [10] is Beta-2 adrenergic receptor (Homo sapiens) (UniProt P07550). The experiment can be described thus: agonist-induced loss of surface beta2AR – cell-based, FAP fluorogen, flow cytometry, validation set, pilot screen (AID 504459;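 active means percent response above 42, roughly 3 SD of non-fluorescent test compounds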;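 further: agonist-driven loss of surface beta2AR via internalization measured by FAP dye flow cytometry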). As to conditions: Am2.2-beta2AR cells, at 10 µM, stronger effect = higher value.
Beta-2 adrenergic receptor (Homo sapiens), sequence (P07550 whole entry, looked up): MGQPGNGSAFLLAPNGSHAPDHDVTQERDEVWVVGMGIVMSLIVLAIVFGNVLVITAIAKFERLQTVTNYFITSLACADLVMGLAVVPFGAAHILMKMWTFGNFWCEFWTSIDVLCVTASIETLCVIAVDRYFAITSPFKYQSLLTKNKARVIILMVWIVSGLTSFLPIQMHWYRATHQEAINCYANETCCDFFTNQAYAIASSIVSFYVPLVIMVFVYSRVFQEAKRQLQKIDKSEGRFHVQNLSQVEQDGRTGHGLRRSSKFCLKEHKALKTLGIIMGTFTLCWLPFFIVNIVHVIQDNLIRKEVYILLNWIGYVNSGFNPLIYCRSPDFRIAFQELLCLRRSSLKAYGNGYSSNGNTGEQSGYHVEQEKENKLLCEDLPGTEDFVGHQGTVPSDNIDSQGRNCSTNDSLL
The target of experiment [11] is AP-2 complex subunit beta (Homo sapiens) (UniProt P63010). The experiment can be described thus: beta-arrestin/AP2 interaction blockers – biochemical, validation set, GST-AP2 beads, flow cytometry, pilot screen (AID 504541;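 active means inhibition above 54%, about 3 SD of non-fluorescent compounds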;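 further: AP2 carries R879A mutation and is captured from E. coli lysate; bead-bound FITC arrestin peptide fluorescence measuring arrestin peptide binding to AP2; 0% = DMSO wells and 100% = excess unlabeled arrestin peptide control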). Particulars: FITC arrestin peptide, at 10 µM, stronger effect = higher value, AP2 beta2 appendage fragment, R879A mutant.
AP-2 complex subunit beta (Homo sapiens), sequence (P63010 whole entry, looked up, the tested form may be a part, one chain of several): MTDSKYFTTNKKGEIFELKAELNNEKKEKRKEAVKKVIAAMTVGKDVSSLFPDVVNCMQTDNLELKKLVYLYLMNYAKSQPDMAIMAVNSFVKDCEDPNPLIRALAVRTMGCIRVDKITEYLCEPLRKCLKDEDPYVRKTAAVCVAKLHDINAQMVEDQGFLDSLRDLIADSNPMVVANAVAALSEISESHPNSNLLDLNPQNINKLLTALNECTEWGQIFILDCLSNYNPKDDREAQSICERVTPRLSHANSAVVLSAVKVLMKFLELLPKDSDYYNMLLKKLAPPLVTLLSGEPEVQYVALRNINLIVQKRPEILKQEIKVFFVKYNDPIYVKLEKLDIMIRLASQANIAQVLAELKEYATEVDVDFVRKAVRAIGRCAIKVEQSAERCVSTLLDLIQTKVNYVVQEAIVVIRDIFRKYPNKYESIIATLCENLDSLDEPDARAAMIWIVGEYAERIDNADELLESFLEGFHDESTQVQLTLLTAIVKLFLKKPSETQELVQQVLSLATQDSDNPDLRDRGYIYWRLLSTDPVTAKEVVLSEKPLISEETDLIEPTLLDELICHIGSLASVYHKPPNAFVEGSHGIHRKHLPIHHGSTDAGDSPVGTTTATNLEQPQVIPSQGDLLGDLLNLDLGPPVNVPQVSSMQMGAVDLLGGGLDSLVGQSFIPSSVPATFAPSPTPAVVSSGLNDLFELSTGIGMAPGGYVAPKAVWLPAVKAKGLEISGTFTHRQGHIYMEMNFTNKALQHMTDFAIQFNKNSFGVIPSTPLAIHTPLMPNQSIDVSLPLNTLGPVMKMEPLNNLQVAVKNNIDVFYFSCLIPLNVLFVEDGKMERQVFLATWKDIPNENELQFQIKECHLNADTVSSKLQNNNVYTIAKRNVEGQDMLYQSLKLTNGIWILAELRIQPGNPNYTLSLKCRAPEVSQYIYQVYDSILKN
A short description of experiment [12]: cytosolic pH regulators acting via V-ATPase – S. cerevisiae, pHLuorin, HTS validation (AID 504600; in the data active means response above about 15%;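 further: plate controls were DMSO for no effect and reference compound for full effect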). As to conditions: V-ATPase proton transport, at 10 µM, stronger effect = higher value.
In experiment [13] the test system is anti-desmoglein-3 scFv antibody binding to human DSG3. The experiment can be described thus: blockers of pathogenic pemphigus antibody–desmoglein-3 binding – biochemical, validation compound set, bead-based, flow cytometry, pilot screen (AID 588368;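 active means binding below the plate cutoff, the plate median minus 3 SD, with a reading above zero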;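 further: signal is the median channel fluorescence of bead-bound GFP antibody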). As to conditions: Protein G beads, DSG3-Fc, scFv-GFP binding, at 10 µM, stronger effect = lower value.
A short description of experiment [14]: Nile Red efflux blockade in pump-expressing yeast – validation compound set, multiplex, phenotypic, pilot screen (AID 588506;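 active means efflux inhibition above 0.42, the validation set average plus 4 SD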;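 further: Nile Red retained in cells so higher fluorescence means more efflux inhibition; 0 = negative control wells and 1 = enniatin B 25 µM full block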). As to conditions: S. cerevisiae pump-expressing triplex, Nile Red efflux flow cytometry; at 10 µM; stronger effect = higher value; the pumps come from Candida albicans.
In experiment [15] the target is ATP-binding cassette sub-family B member 6 (Homo sapiens) (UniProt Q9NP58). The experiment in a line: blockers of ABCB6-driven porphyrin uptake – K562-ABCB6 cells, flow cytometry, validation set, pilot screen (AID 588550;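 active means inhibition above the screen-wide mean plus 3 SD, about 51%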;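 further: 0% = DMSO wells and 100% = benzethonium chloride 70 µM positive control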). Particulars: K562-ABCB6 porphyrin accumulation, 1 h, at 10 µM, stronger effect = higher value.
ATP-binding cassette sub-family B member 6 (Homo sapiens), sequence (Q9NP58 whole entry, looked up): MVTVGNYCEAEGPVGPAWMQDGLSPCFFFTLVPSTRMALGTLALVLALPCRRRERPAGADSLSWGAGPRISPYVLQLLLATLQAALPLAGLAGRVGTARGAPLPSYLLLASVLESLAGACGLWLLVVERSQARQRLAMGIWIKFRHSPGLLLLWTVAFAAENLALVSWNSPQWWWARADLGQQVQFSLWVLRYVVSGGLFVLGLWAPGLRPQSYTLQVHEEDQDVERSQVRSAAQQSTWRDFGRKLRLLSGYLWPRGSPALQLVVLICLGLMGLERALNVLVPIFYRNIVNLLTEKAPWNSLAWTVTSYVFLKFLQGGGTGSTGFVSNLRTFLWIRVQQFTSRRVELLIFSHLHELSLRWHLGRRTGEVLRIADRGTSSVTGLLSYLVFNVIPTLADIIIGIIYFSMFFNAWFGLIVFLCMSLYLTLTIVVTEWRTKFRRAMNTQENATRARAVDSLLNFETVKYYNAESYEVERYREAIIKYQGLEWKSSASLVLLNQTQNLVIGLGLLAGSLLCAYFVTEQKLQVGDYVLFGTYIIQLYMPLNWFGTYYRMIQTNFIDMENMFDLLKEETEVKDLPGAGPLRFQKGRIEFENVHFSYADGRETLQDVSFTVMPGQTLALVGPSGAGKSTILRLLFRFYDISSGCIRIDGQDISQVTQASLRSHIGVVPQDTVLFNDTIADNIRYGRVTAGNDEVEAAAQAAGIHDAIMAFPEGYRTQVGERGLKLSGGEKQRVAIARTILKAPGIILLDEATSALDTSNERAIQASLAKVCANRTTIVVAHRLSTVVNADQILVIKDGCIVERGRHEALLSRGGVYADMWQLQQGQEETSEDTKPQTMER
Experiment [16] can be described thus: AML differentiation inducers, ER-HoxA9 marrow cells – cell-based, GFP/MAC1 double positive, flow cytometry, validation set, primary screen (AID 588685;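 active means differentiation response of at least 50%, scaled between solvent and reference control, from cells with both markers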;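 further: compound exposure lasts four days before antibody staining and flow analysis; 0% = DMSO wells and 100% = 5 µM fulvestrant positive control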). As to conditions: stronger effect = higher value, normalized: vehicle 0, fulvestrant 100.

The structures appear in SMILES notation. Where “and” joins values, the source holds several entries; their conditions need not be identical. Equal entries are not always repeated. Records with an inconclusive call do not appear. Calls of active or inactive are those of the source.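 How the source made its calls, unless noted: active means aptamer binding inhibition above 30%, about 3 SD of noise from non-fluorescent compounds; inactive means inhibition at or below 30%.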

In general, inhibition refers to the change of the read-out against control, counted positive when it falls.

Beta-adrenergic receptor kinase 1 (Homo sapiens), sequence (P25098 whole entry, looked up): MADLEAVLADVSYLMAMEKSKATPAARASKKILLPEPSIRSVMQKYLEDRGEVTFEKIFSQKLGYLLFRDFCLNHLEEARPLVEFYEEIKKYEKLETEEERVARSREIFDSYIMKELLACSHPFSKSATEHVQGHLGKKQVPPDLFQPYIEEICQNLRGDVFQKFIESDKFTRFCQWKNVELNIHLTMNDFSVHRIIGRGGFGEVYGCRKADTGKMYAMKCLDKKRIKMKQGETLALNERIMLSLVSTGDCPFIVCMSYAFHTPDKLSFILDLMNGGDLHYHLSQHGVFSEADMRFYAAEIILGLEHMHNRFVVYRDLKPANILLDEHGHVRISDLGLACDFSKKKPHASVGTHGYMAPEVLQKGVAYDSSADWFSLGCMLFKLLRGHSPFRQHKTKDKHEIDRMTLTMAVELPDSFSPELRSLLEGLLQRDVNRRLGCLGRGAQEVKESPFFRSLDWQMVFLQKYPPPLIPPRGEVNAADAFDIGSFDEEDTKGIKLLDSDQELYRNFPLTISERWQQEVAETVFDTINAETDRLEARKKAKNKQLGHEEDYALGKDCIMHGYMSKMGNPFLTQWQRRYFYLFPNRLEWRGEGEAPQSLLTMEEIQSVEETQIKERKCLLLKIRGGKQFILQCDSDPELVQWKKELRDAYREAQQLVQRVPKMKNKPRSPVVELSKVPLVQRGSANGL

`Cc1coc2c1c(C)cc1oc(=O)c(Cc3ccccc3)c(C)c12`: the percent of DMSO control GFP in experiment [1] was 100% (inactive). In addition, the GFP response vs DMSO was 98.7% (inactive) in experiment [2] and 93.7% (inactive) in experiment [4]. For the same compound, the percent response of DMSO control in experiment [3] is 102% (inactive). Moreover, the GFP response, % of DMSO in experiment [5] is 101% (inactive). The same compound yielded a double positive events in [6] of 56.9%. In experiment [6], the vesicle binding response is 138% (inactive). For the same compound, the inhibition in [7] was -11.8% (inactive); in experiment [11] it was 16.9% (inactive); in [15], 1% (inactive). For the same compound, in [8], the superoxide response (% of plate) was 90.7% (inactive). Besides, the aptamer binding inhibition in [9] was -1% (inactive). The response in [10] is -0.64% (inactive); in experiment [12], 18.1% (active). Moreover, the binding (% of control) in [13] is 97.9% (inactive). For the same compound, in experiment [14], the efflux inhibition (fraction of control) is -0.14 (inactive). Also, the differentiation response in experiment [16] is -8.96% (inactive).
`Cc1cccc(-c2ncc(CN3CCN(CC(C)C)C(CCO)C3)cn2)c1` (stereo not drawn): the percent of DMSO control GFP in experiment [1] was 104% (inactive). The GFP response vs DMSO is 100% (inactive) in experiment [2] and 76.2% (inactive) in experiment [4]. Also, the percent response of DMSO control in [3] was 108% (inactive). Moreover, in experiment [5], the GFP response, % of DMSO is 99.2% (inactive). The same compound had a double positive events in [6] of 65.5%. In addition, the vesicle binding response in experiment [6] was 344% (inactive). Further, the inhibition in experiment [7] was -3.57% (inactive); in experiment [11], -1.77% (inactive); in [15], 15% (inactive). Moreover, in experiment [8], the superoxide response (% of plate) is 97.3% (inactive). Further, in experiment [9], the aptamer binding inhibition is 2% (inactive). For the same compound, the response was -5.5% (inactive) in experiment [10] and 3.08% (inactive) in experiment [12]. Further, the binding (% of control) in experiment [13] is 101% (inactive). Also, the efflux inhibition (fraction of control) in [14] was 0.02 (inactive). In [16], the differentiation response was 4.15% (inactive).
Consider `O=C(Nc1ncc2c(n1)CC(c1ccco1)CC2=O)c1ccco1` (stereo not drawn), for which the percent of DMSO control GFP in experiment [1] was 93.9% (inactive). The GFP response vs DMSO in [2] is 113% (inactive); in [4] it was 132% (inactive). Besides, the percent response of DMSO control in [3] was 95.8% (inactive). The GFP response, % of DMSO in [5] was 95.7% (inactive). Moreover, the double positive events in [6] worked out at 55%. Also, in experiment [6], the vesicle binding response is 187% (inactive). For the same compound, the figures for the inhibition in [7], in experiment [11] and in experiment [15] were -11.3% (inactive), 1.11% (inactive) and 1% (inactive), respectively. The superoxide response (% of plate) in experiment [8] is 102% (inactive). Further, in experiment [9], the aptamer binding inhibition is 6% (inactive). Further, the figures for the response in experiment [10] and in experiment [12] were -16% (inactive) and -0.72% (inactive), respectively. Also, the binding (% of control) in experiment [13] was 99.1% (inactive). Besides, the efflux inhibition (fraction of control) in experiment [14] is 0.01 (inactive). In addition, the differentiation response in experiment [16] was -18.4% (inactive).
On to `CCCCOc1cc(C(=O)NCCN(CC)CC)c2ccccc2n1`, for which, in experiment [1], the percent of DMSO control GFP is 94.8% (inactive). Further, the results for the GFP response vs DMSO in experiment [2] and in experiment [4] were 128% (inactive) and 79.8% (inactive), respectively. Moreover, the percent response of DMSO control in [3] was 106% (inactive). Moreover, the GFP response, % of DMSO in experiment [5] is 92.8% (inactive). Further, in experiment [6], the double positive events was 48.4% and 71.1%. In addition, the vesicle binding response in experiment [6] is 187% (inactive) and 185% (inactive). Moreover, the inhibition is 13.8% (inactive) and 14.2% (inactive) in [7]; -5.17% (inactive) and -1.67% (inactive) in experiment [11]; 11% (inactive) and 10% (inactive) in experiment [15]. Further, the superoxide response (% of plate) in experiment [8] was 88.6% (inactive) and 105% (inactive). For the same compound, the aptamer binding inhibition in experiment [9] was -2% (inactive) and -3% (inactive). Further, the response in [10] was -3.62% (inactive); in experiment [12], -31% (inactive) and -1.46% (inactive). The binding (% of control) in experiment [13] was 145% (inactive) and 101% (inactive). Moreover, the efflux inhibition (fraction of control) in experiment [14] is 0.03 (inactive) and 0.09 (inactive). Further, the differentiation response in experiment [16] was 7.87% (inactive) and 9.01% (inactive).
